p47phox inh: p47phox (human) inhibition; P14598; p47phox/p22phox peptide binding, fluorescence polarization, 2 h; inhibition, % at 24.7 µM; 220,000 tested, 0.53% active; AID 1274;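 note: 0% = p47phox with labelled peptide and 100% = labelled peptide alone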
Target sequence (P14598 whole entry, looked up): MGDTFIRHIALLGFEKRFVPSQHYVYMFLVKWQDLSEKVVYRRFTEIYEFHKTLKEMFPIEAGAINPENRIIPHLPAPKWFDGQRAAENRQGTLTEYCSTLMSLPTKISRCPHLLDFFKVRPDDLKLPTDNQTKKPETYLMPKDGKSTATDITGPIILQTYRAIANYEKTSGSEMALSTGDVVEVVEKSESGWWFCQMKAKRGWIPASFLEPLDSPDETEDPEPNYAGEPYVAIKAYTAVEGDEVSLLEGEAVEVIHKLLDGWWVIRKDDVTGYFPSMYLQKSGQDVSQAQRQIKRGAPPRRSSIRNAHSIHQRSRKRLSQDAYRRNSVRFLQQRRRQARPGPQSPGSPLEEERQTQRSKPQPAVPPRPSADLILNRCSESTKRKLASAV
14-3-3 Bad inh: disrupts binding of bovine 14-3-3 zeta to phospho-Bad peptide | P63103 | TR-FRET 14-3-3zeta/Dy647-pBad peptide displacement, 1 h | inhibition, % at 21.7 µM | 220,000 tested, 0.71% active | AID 781;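 active = inhibition above about 70%, limit read from the data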;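 note: 0% = full 14-3-3 plus peptide FRET controls and 100% = background without 14-3-3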
SUMO HTRF inh: SUMOylation inhibition; 290,000 tested, 0.36% active; HTRF SUMOylation assay, SAE1/SAE2 + UBC9, in vitro; P63279; inhibition, % at 35 µM; in the data active = inhibition above about 50%, passing the limit was not always enough; inconclusive = no clear call, values can overlap the other calls
Target sequence (P63279 whole entry, looked up): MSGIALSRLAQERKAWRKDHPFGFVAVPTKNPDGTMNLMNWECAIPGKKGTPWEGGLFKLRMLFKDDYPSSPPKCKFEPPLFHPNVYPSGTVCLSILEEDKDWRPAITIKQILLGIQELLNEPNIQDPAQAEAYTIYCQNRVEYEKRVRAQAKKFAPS
eIF4E 4G PPI: blocks eIF4E binding to eIF4G; TR-FRET eIF4E-eIF4GI(517-606) binding, 2 h; inhibition, % at 21.7 µM; 220,000 tested, 0.37% active; AID 782;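 note: 0% = full FRET control wells and 100% = background wells lacking eIF4GI fragment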
Active calls of the source: *; ? = inconclusive; nt = no result shown; [ ] = dose if it differs, or a comment. In the library only some 1.3% were active in any assay of this set; here they are far more common.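 Rule for the calls, unless noted: active = inhibition above about 30% (limit read from the data); inactive = the rest.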

SMILES | p47phox inh | 14-3-3 Bad inh | SUMO HTRF inh | eIF4E 4G PPI
O=C(CNCC1CCCO1)N1CCN(S(=O)(=O)c2ccc3ccccc3c2)CC1 (configuration not stated) | -7.2 | 73.3* | 27.8 | 6.4
CC(=O)c1c(C)[nH]c(C(=O)CSc2nnc(C)s2)c1C | -13.7 | -4.6 | 21.9 | 3.0
CC(NC(=O)c1ccc(Cn2cc([N+](=O)[O-])cn2)o1)c1ccccc1 (configuration not stated) | 1.1 | 4.7 | -4.6 | 36.2*[fluorescence artefact?]
CN(C)c1nc(-c2cccs2)cc(C(F)(F)F)c1C#N | 58.0* | 2.9 | -9.4 | 2.2
Cc1ccc(/C=C2\SC(=S)N(C3CCS(=O)(=O)C3)C2=O)o1 (configuration not stated) | -19.6 | -2.8 | 21.2 | 2.8
COc1ccc(-n2c(O)c(/C=N/NS(=O)(=O)c3cccc([N+](=O)[O-])c3)c3ccccc3c2=O)cc1OC | -126.0 | -9.6 | 22.3 | 1.4
CCOc1cc(C)c(-c2onc(C(F)(F)F)c2-c2csc(C)n2)c(O)c1 | -12.3 | -20.7 | -20.1 | -1.8
CCCCCn1c(N)c(C#N)c2nc3ccccc3nc21 | -30.9 | -2.3 | 87.6* | -1.7
CCn1ncc([N+](=O)[O-])c1C(=O)Nc1ccc(C)c(C)c1 | nt | nt | -7.6 | nt
CCSc1nnc(-c2cc(Br)ccc2NC(C)=O)c(=O)[nH]1 | -8.8 | 3.8 | -1.5 | 96.0*
CC(C)CC(=O)N1CCN(CC2CC=CCC2)CC1 (configuration not stated) | 0.6 | 76.8* | 8.1 | 4.1
O=C(NN=C1CCN(Cc2ccccc2)CC1)c1ccccc1O | nt | -12.2 | 18.6 | -0.7
CCN(CC)C(=O)c1[nH]cnc1C(=O)N[C@@H](CC(C)C)C(=O)OCc1ccccc1 | 3.6 | 0.9 | 6.1 | 0.5
Cc1ccc(NC(=O)CSc2nnc(CNC(=O)c3c(F)cccc3Cl)o2)cc1 | 2.9 | 9.8 | 16.0 | -0.9
O=C(/C=N/O)Nc1cccnc1 | 2.6 | 13.1 | 5.3 | 0.4
NC(=O)C1CCCN(Cc2ccc(Cl)cc2)C1 (configuration not stated) | -2.5 | 72.4* | 20.3 | 4.2
CC1=C(C#N)C(=O)N(C2CCS(=O)(=O)C2)C(=O)/C1=C\c1ccc(C)o1 (configuration not stated) | -21.1 | 20.3 | 61.2* | 37.7*
CN1C(=O)C(O)(CC(=O)/C=C/c2ccco2)c2cc(Br)ccc21 (configuration not stated) | -5.1 | 83.2* | 29.0 | -3.8
O=S(=O)([O-])CCC[n+]1c(SCCCS(=O)(=O)O)sc2ccc(Cl)cc21 | -5.4 | 92.5*[fluorescence artefact?] | 11.0 | 15.0
O=C(NC1CCCN(Cc2ccc(Cl)cc2)C1)C1CCC1 (configuration not stated) | nt | nt | 12.4 | nt
Cc1ccc2c(Cl)cc(Cl)c(OCC(=O)NC(=O)NCc3ccco3)c2n1 | -14.2 | -7.5 | 12.2 | -8.6
CCOCCCNC(=O)C(NC(=O)c1ccc(NC(C)=O)cc1)c1ccccc1 (configuration not stated) | 6.0 | 73.5* | -11.9 | -0.8
Cc1c(/C(O)=C2/C(=O)C(=O)N(CCN(C)C)C2c2ccc(C(C)C)cc2)cnn1-c1ccccc1 (configuration not stated) | -1.3 | 87.9* | 7.4 | 0.0
O=C(c1cccs1)N1CCN(Cc2ccccc2)CC1 | -6.0 | 4.9 | 11.8 | 15.1
CCN(CC)S(=O)(=O)c1cc(F)ccc1OC | -4.2 | 3.2 | 8.6 | 35.4*
SMILES | p47phox inh | 14-3-3 Bad inh | SUMO HTRF inh | eIF4E 4G PPI
COc1ccc(S(=O)(=O)NCc2cccnc2)cc1C(=O)Nc1ccccc1 | nt | nt | 6.0 | nt
O=C(c1cccnc1)N1CCN(C/C=C/c2ccccc2)CC1 | -16.5 | -1.4 | -4.4 | -0.2
Cc1nc(NC(=O)c2ccccc2)sc1-c1csc(Nc2cccc(Cl)c2)n1 | -24.2 | 86.5* | -2.1 | 22.9
CN1CCC(NC(=O)NC2CCCCC2)CC1 | -0.3 | -5.7 | 14.0 | -2.7
COc1cccc(OC)c1OCCCCN1CCCCC1 | nt | nt | 12.6 | nt
Cc1ccc(C(=O)OCC(=O)Nc2ccccc2C(F)(F)F)cc1S(=O)(=O)N1CCOCC1 | -11.6 | 4.7 | 1.9 | -3.2
COc1ccc(CN2CCOCC2)c(C)c1C | 0.1 | 70.6* | 17.0 | 2.0
O=C(NC1(O)C(=O)c2ccccc2C1=O)c1c(Cl)cccc1Cl | -10.9 | 4.0 | 95.0* | -9.1
CC(=O)c1cccc(NC(=S)N2CCN(S(=O)(=O)c3ccccc3)CC2)c1 | nt | nt | -0.8 | nt
CN1CCN(CC(=O)NC2CCCCC2)CC1 | -1.7 | 71.0* | -3.5 | -0.1
CCOC(=O)c1c(CSC(=N)N)n(-c2ccc(Br)cc2)c2cc(Br)c(OC(C)=O)cc12 | 92.7* | 95.7*[fluorescence artefact?] | -37.9 | 37.1*[fluorescence artefact?]
O=C(Nc1ccc2cccnc2c1)c1ccc(Br)cc1 | nt | nt | 5.4 | nt
O=C(NCc1ccco1)/C(=C/c1cccnc1)NC(=O)c1cccc(Br)c1 | 0.9 | 77.1*[fluorescence artefact?] | 30.1 | -4.0
CCCCSc1nc(C(=O)O)cc(=O)[nH]1 | -16.1 | -14.8 | -6.9 | -2.5
COc1ccccc1-n1c(C)nc2cc(C(=O)O)ccc21 | 39.3* | 2.2 | 12.3 | -1.9
O=C(NCCN1CCOCC1)c1nn2c(c1Cl)NC(c1ccccc1)CC2C(F)(F)F (configuration not stated) | -21.2 | 3.1 | 26.5 | 45.3*
COC(=O)c1ccccc1NC(=O)C1CC(c2ccc(F)cc2)=NO1 (configuration not stated) | -1.0 | -6.4 | 7.3 | -18.0
N#CC(C#N)=C1C=C2C=C(N3CCCCC3)CCC2CC1 (configuration not stated) | 112.6* | -14.4 | -2.4 | -0.3
COc1ccc(OC)c(NC(=O)C(CCSC)NS(=O)(=O)c2cccs2)c1 (configuration not stated) | nt | nt | 1.0 | nt
CC(Oc1ccc2c3c(c(=O)oc2c1)CCCC3)C(=O)NCC(O)c1ccccc1 (configuration not stated) | nt | nt | 6.2 | nt
Cc1ccc(Cn2cc(SCC(N)=O)c3ccccc32)cc1 | 37.1* | -6.1 | 16.2 | -2.0
NS(=O)(=O)c1ccc(-c2ccc(/C=C3\SC(=S)N(C4CCS(=O)(=O)C4)C3=O)o2)cc1 (configuration not stated) | 36.4* | 2.1 | 8.9 | -7.3
CCOc1ccc(-n2c(SCC(=O)Nc3ccc(Br)cc3)nc3n[nH]c(C)c3c2=N)cc1 | 40.5* | 39.8 | 48.1 | 10.5
O=C(COc1ccc(Cl)cc1[N+](=O)[O-])N/N=C/c1cccs1 | -6.6 | 4.7 | 19.3 | 2.2
COCCCNc1nc2nonc2nc1N1CCC(C(C)N2CCOCC2)CC1 (configuration not stated) | -14.6 | -3.5 | 4.3 | -0.7
SMILES | p47phox inh | 14-3-3 Bad inh | SUMO HTRF inh | eIF4E 4G PPI
NC(=O)CC(NC(=O)Cc1cccc2ccccc12)c1ccc(NCCc2ccccc2F)c([N+](=O)[O-])c1 (configuration not stated) | 9.0 | 9.8 | 50.2* | 1.4
NC(=O)c1nsc(C(=O)N(c2ccc3c(c2)OCO3)C(C(=O)NCC2CCCO2)c2ccc(F)cc2)c1N (configuration not stated) | nt | nt | -2.4 | nt
Cc1ccccc1NC(=O)CCC(=O)OCC(=O)c1cccc([N+](=O)[O-])c1 | 32.4* | -1.8 | 7.5 | 6.2
Cc1ccc(OCC(=O)NNc2c3ccccc3nc3ccccc23)cc1 | 30.4* | 16.6 | 9.9 | -6.9
O=C(CSc1nnc(CNC(=O)c2c(F)cccc2Cl)o1)Nc1ccc2c(c1)OCO2 | 31.1* | -21.2 | 1.9 | -0.2
COc1ccccc1Oc1coc2c(CN(C)C)c(O)ccc2c1=O | -6.3 | -1.0 | 37.6 | 1.8
Cc1ccc(S(=O)(=O)Nc2cc(=O)[nH]c3c2CCC3)cc1 | -17.4 | -6.7 | 1.6 | 4.4
Fc1ccc(-c2nc3cnccn3c2NC2CCCC2)cc1 | -17.7 | -15.9 | 54.4* | 0.7
Cc1ccc(Cl)cc1Nc1nc(-c2sc(NC(=O)c3ccco3)nc2C)cs1 | -39.7 | 3.6 | 31.1 | -3.7
